From PubChem BioAssay (NCATS) come the findings set out here.

Results filed as inconclusive are left out. Calls of active or inactive are those of the source. The call rests on the fitted dose curve; in most records, active means well fitted inhibition curve with a large enough effect in the polarisation, with a control signal flat (not every such curve was filed as active); inconclusive means small, poorly fitted or top-dose-only effect, or effect the other way; inactive means flat fitted curve, though single readings scatter; the % refers to the polarisation.
Potency means the concentration at half of the fitted maximal effect.

Chain of Peptidyl-prolyl cis-trans isomerase NIMA-interacting 1 (Homo sapiens) (Q13526 whole entry, looked up): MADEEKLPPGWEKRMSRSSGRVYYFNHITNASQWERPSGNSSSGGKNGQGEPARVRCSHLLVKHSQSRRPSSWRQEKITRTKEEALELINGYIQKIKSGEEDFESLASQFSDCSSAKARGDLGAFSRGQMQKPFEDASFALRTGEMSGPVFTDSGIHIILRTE

The target of this assay is Peptidyl-prolyl cis-trans isomerase NIMA-interacting 1 (Homo sapiens) (UniProt Q13526). Description: qHTS Validation Assay to Find Inhibitors of Pin1 (AID 504536). The note with it: Pin1 fluorescence polarization peptide binding assay; series mostly up to 57.5 µM; activity, negative = inhibition: at the top concentration. From the text:
NIH Molecular Libraries Probe Production Network [MLPCN]
NIH Chemical Genomics Center [NCGC]
The unique chemical properties of Pro allow for the adoption of two completely distinct amide bond conformations (cis and trans). Peptidyl-prolyl cis/trans isomerases (PPIases) are evolutionary conserved enzymes that catalyze cis/trans isomerization of peptidyl-prolyl peptide bonds. Distinct from all other PPIases such as cyclophilins and FK506-binding proteins (FKBPs), Pin1 binds a subset of phos.Ser/Thr-Pro-containing proteins using its protein-targeting WW domain and isomerizes only specific phos.Ser/Thr-Pro bonds, which cannot be effectively catalyzed by other known PPIases.
Pin1-catalyzed conformational regulation can control a spectrum of activities of many key regulators in diverse cellular processes such as cell growth, genotoxic and other stress responses, immune response, germ cell development, neuronal differentiation and survival. Pin1 has emerged as a novel molecular timer that modulates its multiple targets at various steps of a given cellular process to synergistically control the amplitude and duration of a cellular response or process. Importantly, Pin1 is tightly regulated by multiple levels and its deregulation has an important role in a growing number of pathological conditions, including cancer, Alzheimer's disease, aging, asthma and microbial infection, providing a potentially new therapeutic option.
The goal of this screen is to find small-molecule inhibitors of Pin1 using a fluorescence polarization competition assay. A HiFluor-488-labeled peptide binds to the active site of Pin1 and can be displaced by compounds. Compounds were screened as a concentration-titration series that ranged from 57 uM to 0.7 nM.
NCGC Assay Protocol Summary:
Pin1 (0.6 uM) was dispensed into black, solid 1536-well plates at 2 uL/well in 10 mM HEPES (pH 7.5), 10 mM NaCl, 0.01% Tween20, 1 mM DTT, and 1% glycerol. Then, 23 nL of compounds or DMSO were delivered to each well using a pin tool. Two uL of Pin1-1b-HiFluor488 peptide (10 mM HEPES (pH 7.5), 10 mM NaCl, 0.01% Tween20, 1 mM DTT, and 1% glycerol, 0.02 uM Pin1-1b-HiFluor488) was then dispensed, and plates were incubated at room temperature for 10 min. The plates were measured on a ViewLux plate reader for fluorescence polarization signal using a 480/20 nM nm excitation filter and 540/25 nM nm S and P emission filters with a 20 second exposure. The %Activity was determined from the corrected fluorescence polarization values. Unlabeled Pin1-1c peptide was used as a control (3.5 mM two-fold serial; 20 uM final concentration) along with a 1x (0.3 uM) and 0x (no-enzyme) Pin1 enzyme control to normalize %Activity of identified inhibitors; 0x enzyme values corresponded to 100%Activity (full inhibition), while 1x Pin1 enzyme values were used to normalize 0%Activity (no inhibition).
Concentration-response curves were fitted to the signals arising from the resulting fluorescence polarization. The concentration-effect curves were then classified based on curve quality (r2), response magnitude and degree of measured activity, and compounds were subsequently categorized based on their curve class.
Keywords: Peptidyl prolyl isomerase, Pin1, fluorescence polarization, MLSMR, MLPCN, NIH Roadmap, qHTS, NCGC
For the compound `O=C(Nc1cccc(C(=O)Nc2ccc(S(=O)(=O)O)c3cc(S(=O)(=O)O)cc(S(=O)(=O)O)c23)c1)Nc1cccc(C(=O)Nc2ccc(S(=O)(=O)O)c3cc(S(=O)(=O)O)cc(S(=O)(=O)O)c23)c1`, the Potency was 6.75 µM (active).
Consider `CN(C)c1nc2c(Br)c(Br)c(Br)c(Br)c2[nH]1`, for which the “activity, negative = inhibition” value is 5.91% (inactive).
With `O=P(O)(O)C(Cl)(Cl)P(=O)(O)O`, the Potency is 26.9 µM (active).
As for `Cc1ccccc1CNc1ncnc2c1ncn2C1OC(CO)C(O)C1O` (stereo not given), the “activity, negative = inhibition” value is -3.43% (inactive).
The same measure, in the same setting: for `Oc1cc2c(cc1O)CN(C(=S)NCCc1ccc(Cl)cc1)CCC2` the value was -1.35% (inactive); for `Nc1nc(SCc2ccc([N+](=O)[O-])cc2)c2ncn([C@@H]3O[C@H](CO)[C@@H](O)[C@H]3O)c2n1`, 0.366% (inactive).
Consider `CN1CCc2cc(O)c(O)cc2C(c2ccccc2)C1` (stereo not given), for which the “activity, negative = inhibition” value is -5.89% (inactive).
Still for that read-out and setting: for `CCCCCCCCCCCCCCCC(=O)NCC(COP(=O)([O-])OCC[N+](C)(C)C)OCC` (stereo not given) the value was 11.8% (inactive); for `NCCCCC(=O)O`, -0.781% (inactive).
`CC(C)Cc1ccc([C@H](C)C(=O)O)cc1`: the “activity, negative = inhibition” value is -14.2% (inactive).
For `CCNC(=O)[C@H]1O[C@@H](n2cnc3c(N)nc(NCCc4ccc(CCC(=O)O)cc4)nc32)[C@H](O)[C@@H]1O`, the “activity, negative = inhibition” value was -7.49% (inactive).
Same read-out and setting: for `CC1OC1P(=O)(O)O` (stereo not given) the value was -7.35% (inactive); for `Cc1ccc(O)c(N=Nc2ccccc2)n1`, 7.9% (inactive).
Consider `OCC1O[C@H](O)C(Cl)C(O)C1O` (stereo not given in full), for which the “activity, negative = inhibition” value was 10.7% (inactive).
For the compound `O=c1[nH]c2cc(C(F)(F)F)ccc2n1-c1cc(C(F)(F)F)ccc1O`, the “activity, negative = inhibition” value is 0.355% (inactive).
Take `COc1ccc(/C=C/C(=O)Nc2ccccc2C(=O)O)cc1OC`: the “activity, negative = inhibition” value is -6.47% (inactive).
Still for that read-out and setting: for `CCN1/C(=C/C(C)=O)Sc2ccc(OC)cc21` the value was -5.44% (inactive); for `C#C[C@]1(O)CC[C@H]2[C@@H]3CCC4=Cc5oncc5CC4(C)[C@H]3CCC21C` (stereo not given in full), -1.33% (inactive); for `CN(C)CCCO[C@@H]1[C@H]2OC(C)(C)O[C@H]2O[C@@H]1[C@H](O)CO`, -4.24% (inactive).
For `CO/S(=N\S(=O)(=O)c1ccc(Cl)cc1)c1ccc([N+](=O)[O-])cc1` (stereo not given), the “activity, negative = inhibition” value is 1.27% (inactive).
Regarding `CCCCCCCC/C=C\CCCCCCCC(=O)NCCO`, the “activity, negative = inhibition” value was 2.17% (inactive).
With `CNc1ncnc2c1ncn2[C@@H]1O[C@H](CO)[C@@H](O)[C@H]1O`, the “activity, negative = inhibition” value is 0.0878% (inactive).
Turning to `O=C(O)CCCC[C@@H]1CCSS1`, the “activity, negative = inhibition” value was -11.8% (inactive).
`Cn1ncc(S(=O)(=O)Cc2ccccc2)c(Br)c1=O`: the “activity, negative = inhibition” value was -22.6% (inactive).
Same read-out and setting: for `CSc1ccccc1N1CCN(CCCCCC(=O)NC2CCCc3ccccc32)CC1` (stereo not given) the value was 1.89% (inactive); for `Cc1ccc(S(=O)(=O)/C=C/C#N)cc1`, -8.65% (inactive).
In the case of `CCOC(=O)C1=C(C)NC(C)=C(C(=O)OCC)C1c1c(F)c(F)c(F)c(F)c1F`, the “activity, negative = inhibition” value is 4.31% (inactive).
Consider `CC(C)NC[C@H](O)COc1cccc2[nH]ccc12`, for which the “activity, negative = inhibition” value was -0.0994% (inactive).
As for `CCCCCCCCCCCCCCCCCC(=O)OC(CC(=O)O)C[N+](C)(C)C` (stereo not given), the “activity, negative = inhibition” value was 3.23% (inactive).
On the same count and under the same terms, for `C=C[C@H]1CN2CC[C@@H]1C[C@@H]2[C@@H](O)c1ccnc2ccc(OC)cc12` the value was 0.797% (inactive); for `Fc1ccc(C(OCCCc2cnc[nH]2)c2ccc(F)cc2)cc1`, -0.247% (inactive); for `O=C(O)[C@@H]1C[C@H](C(=O)O)N1`, 0.58% (inactive).
The same measure, in the same setting: for `C=C[C@@H]1CN2CC[C@@H]1C[C@H]2[C@H](O)c1ccnc2ccc(OC)cc12` the value was -0.916% (inactive); for `CCC1C(=O)OCC1Cc1cncn1C` (stereo not given), 1.95% (inactive).
Still for that read-out and setting: with `C=CC(N)CCC(=O)O` (stereo not given) the figure was 1.39% (inactive); with `C[N+]1(C)CCC(OC(=O)C(c2ccccc2)c2ccccc2)CC1`, -3.83% (inactive).
Turning to `CN1CCC[C@H]1c1cccnc1`, the “activity, negative = inhibition” value is -1.28% (inactive).
For `O=C(CCCCCN1CCN(c2ccccc2-c2ccccc2)CC1)NC1CCCc2ccccc21` (stereo not given), the “activity, negative = inhibition” value was 0.154% (inactive).
On the same count and under the same terms, with `CCCCN1CCC(n2c(=O)[nH]c3ccccc32)CC1` the figure was 7.32% (inactive); with `S=C(S)OC1CC2CC1C1CCCC21` (stereo not given), -1.09% (inactive).
